From PubChem
TexasRed fluor: counter-screen for TRb-SRC2 inhibitors: fluorescence interference | TRb/SRC2 Texas Red total fluorescence interference | Potency, µM (titrated, usually from 106 µM), inactives show at the highest dose fluorescence change, negative = quenching | 0.29% of 280,000 active; active = well fitted curve in either direction with a large enough effect; inconclusive = small, poorly fitted or top-dose-only effect
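Human TRb ligand-binding domain at 0.6 uM with 20 nM Texas Red SRC2 peptide in Tris buffer containing 1 uM T3 and 5% DMSO, incubated with compound 5 h at ambient temperature. Total fluorescence (555/632 nm) calculated as parallel + 2 × perpendicular.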
Tau fibril ThT: inhibitors of human tau fibril formation, thioflavin T binding | recombinant tau K18 P301L, heparin-induced fibrillization, ThT fluorescence | Potency, µM (top dose mostly 57.4 µM), for the others: top-dose activity, negative = inhibition, most hits filed as inhibitors | 2.1% of 270,000 active | AID 1460; note: nearly all actives have a fitted effect of over 55% in size
Target sequence (P10636 561-689 P618L limits assumed): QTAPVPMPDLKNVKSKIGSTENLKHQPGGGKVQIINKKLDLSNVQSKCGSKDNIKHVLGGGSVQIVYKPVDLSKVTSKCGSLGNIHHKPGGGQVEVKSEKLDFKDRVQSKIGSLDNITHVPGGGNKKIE
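Using a mix of unlabeled (15 uM) and Alexa 594-labeled (0.24 uM) tau K18 P301L, heparin-triggered fibrillization over 6 hr at 37 C was scored by ThT fluorescence.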
Tau FP inhib: inhibitors of human tau fibril formation; AID 1468; K18 P301L tau heparin fibrillization, Alexa594 FP, 6 h; Potency, µM (doses to about 57.7 µM), without a hit: at the highest dose activity, negative = inhibition, actives largely listed as inhibitors; 0.39% of 280,000 active; note: nearly all actives have a fitted effect of over 55% in size
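Human tau K18 […] P301L fragment, 15 uM unlabeled plus 0.24 uM Alexa 594-labeled tau (final), with compound and 20 uM heparin in 100 mM sodium acetate pH 7; 6 hr at 37 C, then Alexa 594 FP read.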
Tau fluor cs: counter-screen for tau fibril formation inhibitors; tau K18 P301L Alexa594 fluorescence, heparin fibrillization; Potency, µM (doses to about 57.7 µM), for inactives: at the top dose activity change, negative = decrease; 0.93% of 280,000 active; AID 1463; note: nearly all actives have a fitted effect of over 55% in size
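Human tau K18 P301L (15 uM unlabeled, 0.24 uM Alexa 594-labeled) in 100 mM sodium acetate pH 7 with 20 uM heparin, 6 hr at 37 C. ThT 30 uM added, 1 hr ambient; Alexa 594 FP and total fluorescence read at 555/632 nm.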
TRb SRC2 PPI: TRbeta-SRC2 interaction inhibition; TRbeta-SRC2 peptide binding, fluorescence polarization; receptor liganded with 1 µM T3; Potency, µM (series often up to 106 µM), for inactives: top-dose activity change, negative = inhibition, usual class: inhibitors; 0.065% of 280,000 active;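 note: plate controls were bound peptide for no effect and peptide without receptor for full effect; nearly all actives have a fitted effect of over 50% in size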
Target sequence (P10828 whole entry, looked up): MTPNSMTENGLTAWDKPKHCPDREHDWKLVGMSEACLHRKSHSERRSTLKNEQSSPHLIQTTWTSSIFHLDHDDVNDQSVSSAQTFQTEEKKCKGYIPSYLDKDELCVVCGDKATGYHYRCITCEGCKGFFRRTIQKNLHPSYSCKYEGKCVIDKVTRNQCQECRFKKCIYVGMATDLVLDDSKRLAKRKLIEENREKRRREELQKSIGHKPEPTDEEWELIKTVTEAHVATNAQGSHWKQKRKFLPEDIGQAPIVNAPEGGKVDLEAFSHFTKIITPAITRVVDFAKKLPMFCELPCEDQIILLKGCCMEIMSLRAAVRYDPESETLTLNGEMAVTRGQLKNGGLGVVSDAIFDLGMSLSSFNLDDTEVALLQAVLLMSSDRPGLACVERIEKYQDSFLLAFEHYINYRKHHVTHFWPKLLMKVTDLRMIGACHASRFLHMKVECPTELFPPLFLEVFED
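Binding of a 20-amino-acid Texas Red SRC2 peptide (20 nM) to TRb ligand-binding domain (0.6 uM) with agonist T3 at 1 uM was followed by fluorescence polarization after a 5 hr room-temperature incubation.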
An asterisk follows results filed as active; ? = inconclusive; / = no result given; [ ] = dose if it differs, or a comment. Compounds with a hit are over-represented: about 3.1% of the library has one in this group of screens. Unless noted, calls come from the whole dose curve; as a rule, active = well fitted curve in the direction sought with a large enough effect; inconclusive = small, poorly fitted or top-dose-only effect, or another doubt; inactive = no such curve, though single readings can be large; an effect the other way counts as inactive or inconclusive. Unless noted, % is set by controls: 0 for no effect and ±100 for the full control effect; potency is the fitted concentration of half-maximal effect.

SMILES | TexasRed fluor | Tau fibril ThT | Tau FP inhib | Tau fluor cs | TRb SRC2 PPI
COC(=O)CN(Cc1ccccc1)S(=O)(=O)c1ccc(OC)c(OC)c1 | -1% | 16µM* | ? | -23% | 7%
CCC(=O)/C=C/C1C(C)=CCCC1(C)C (stereo unspecified) | 0% | / | / | / | -2%
Cc1ccc(Nc2ncnc3c2nc2n3CCCC2)c(Br)c1 | 20µM*[quencher] | 7% | 6% | 14% | -4%
Cc1ccc(S(=O)(=O)CCC(=O)Nc2ccc(Br)cc2C)cc1 | -12% | -2% | -9% | -7% | -1%
COc1cc(OC)c(OC)cc1CNCCSc1nnnn1-c1ccccc1 | -7% | -3% | -7% | -7% | -1%
N=C1/C(=C/c2ccc(-c3cccc(C(=O)O)c3)o2)C(=O)N=C2SC=C(c3ccccc3)N12 | ? | 4.5µM* | 15% | -7% | 18%
COc1ccc(OC)c(NC(=O)c2c(NCc3ccc(OC)c(OC)c3)sc3c2CCC3)c1 | 2% | ? | -2% | ? | 4%
Cc1cccc(OCCNc2cc(N3CCOCC3)ccc2[N+](=O)[O-])c1 | -2% | 7.9µM* | -3% | ? | -9%
CCOC(=O)c1ccc(Nc2nc3nonc3nc2Nc2cccc(C)c2C)cc1 | -1% | ? | ? | ? | 4%
CCc1ccc(NS(=O)(=O)c2ccc3[nH]cc(C(=O)NC4CCCC4)c(=O)c3c2)cc1 | -2% | 7% | 11µM* | ? | 0%
CCc1cccc2c(/C=N/NC(=O)c3cccc(S(=O)(=O)Nc4ccccc4Cl)c3)c[nH]c12 | -1% | 14µM* | -8% | 11µM*[quencher] | 4%
COCCCNC(=O)C1CCN(Cc2cc3ccccc3n2Cc2cccc(C)c2)CC1 | -3% | 5% | 2% | 9% | 7%
CCc1ccc(NC(=O)C(=O)NCCc2csc(-c3ccc(C(F)(F)F)cc3)n2)cc1 | 6% | -12% | -12% | -9% | 8%
COc1ccc(CNC(=O)c2oc3c(c2C)-c2nn(Cc4ccccc4Cl)cc2CC3)cc1 | ? | -7% | 1% | -3% | -1%
CCCCNC(=O)CCCn1c(=O)c2ccccc2n(Cc2ccccc2C)c1=O | 4% | -7% | -4% | -1% | 2%
CCOC(=O)N1CCc2c(sc(NCc3sccc3C)c2C(=O)Nc2cc(OC)ccc2OC)C1 | -6% | ? | -2% | ? | 0%
COCCCNC(=O)c1c(NC(=O)c2nc(S(C)(=O)=O)ncc2Cl)sc2c1CCCC2 | 4% | 13µM* | -12% | -26% | -9%
COc1ccc(NC(=S)Nc2ccccc2)c(OC)c1 | 0% | -9% | -5% | -13% | -4%
Cc1cccc2c1N(Cc1ccccc1OCCC(C)C)C(=O)C2=O | -2% | 25µM* | -8% | -27% | -5%
Oc1cccc(C=NCc2ccccc2)c1O | -4% | 7.9µM* | ? | ? | ?
CCOc1ccccc1NC(=O)C1CCN(S(=O)(=O)c2ccc3[nH]c(=O)ccc3c2)CC1 | -27% | 2% | ? | 1% | -2%
CC(C)C(NS(=O)(=O)c1c(Cl)cccc1Cl)C(=O)OCC(=O)c1c[nH]c2ccccc12 (stereo unspecified) | 0% | 5% | ? | 8.9µM*[quencher] | 21%
O=C(NNc1c2ccccc2nc2ccccc12)c1cccc(O)c1 | -14% | 2.8µM* | 13% | 14µM*[quencher] | -6%
CCN(CC)S(=O)(=O)c1ccc(C(=O)NCCSc2c(-c3ccc(OC)cc3)[nH]c3ccccc23)cc1 | -3% | -2% | 3% | 4µM*[quencher] | 1%
O=C(COc1ccccc1)Nc1nnc(S(=O)(=O)Nc2ccccc2)s1 | 0.05µM*[quencher] | ? | -8% | ? | -22%
SMILES | TexasRed fluor | Tau fibril ThT | Tau FP inhib | Tau fluor cs | TRb SRC2 PPI
Clc1ccc(N=c2ssnc2Cl)nc1 | 2%[53 µM] | -8% | -7% | -9% | 0%[53 µM]
CC1=C(C#N)C(c2cccnc2)C2=C(N1)c1ccccc1C2=O (stereo unspecified) | -4% | ? | -10% | -14% | -3%
CCOC(=O)c1cc(=O)[nH]c2ccccc12 | -1% | -5% | -1% | -6% | -4%
Cc1cc2c(c(=O)o1)[C@@H](O)[C@H]1O[C@@H]1C2=O | 1%[11.2 µM] | ? | ? | ? | 1%[11.2 µM]
CNC(=S)N1CCN(c2ccc([N+](=O)[O-])cc2)CC1 | 2% | 5.6µM* | -1% | -6% | 0%
COC(=O)c1c(NC(=O)C(Cl)Cl)sc2c1C(C(=O)OC)CC2 (stereo unspecified) | 0% | ? | 3% | -26% | 4%
CCCCOC(=O)c1cccc(NC(=O)/C=C/c2ccccc2Cl)c1 | -15% | 7% | 10µM* | ? | -8%
CN1CCN(NC(=O)c2cn(-c3ccccc3)nc2-c2ccc(OC(F)F)cc2)CC1 | 1% | 6% | 3% | -10% | -6%
Cc1ccc(CNC(=O)c2ccc(CN3CC(=O)N4CCCCC4C3=O)cc2)cc1 (stereo unspecified) | 5% | -6% | 1% | -4% | -8%
O=C(/C=C/c1ccncc1)c1cc(Cl)ccc1O | -1% | 28µM* | 2% | ? | -7%
CC(=Nc1cccc(C)c1)c1sc2ccccc2c1O | 0% | ? | 13% | ? | 4%
Nc1ccc(N2CCCCC2)c2nonc12 | -2% | 8.9µM* | ? | ? | ?
Cc1cc(F)ccc1S(=O)(=O)Nc1ccccc1C(=O)Nc1ccccc1-c1nc2ccccc2[nH]1 | 2% | 8% | 13µM* | ? | 4%
CCC(CC)C(=O)N1CCc2cc(OC)c(OC)cc2C1COc1ccccc1OC (stereo unspecified) | 1% | -7% | 5% | -3% | 10%
COc1ccc(-c2cnnc(N/N=C/c3ccc(O)c(O)c3)n2)cc1 | -7% | 2.5µM* | ? | ? | 13%
O=C(Cl)c1cc(Cl)cc(Cl)c1 | -1%[201 µM] | / | / | / | 5%[201 µM]
COc1ccc(N2CCC(CNC(=O)Nc3cccc(OC)c3)C2)cc1 (stereo unspecified) | -9% | ? | 14% | 16µM*[quencher] | 1%
CCc1ccc(NC(=O)c2ccc(F)c(S(=O)(=O)NCc3ccc(Cl)c(Cl)c3)c2)cc1 | -1% | 14% | ? | -21% | 0%
O=[N+]([O-])c1cc(C(F)(F)F)cc([N+](=O)[O-])c1NCCNC(=S)Nc1ccc(Cl)c(Cl)c1 | -2% | ? | ? | 5.6µM*[quencher] | 5%
COc1cc(-c2nc3ccccn3c2/N=C/c2cc(OC)c(O)cc2Cl)ccc1O | -1% | 14µM* | ? | ? | -5%
CCc1cccc(CC)c1NC(=S)NCC(c1cccnc1)N1CCOCC1 (stereo unspecified) | 0% | -4% | 8% | -1% | 1%
